# This is part of a sample that, as a whole, favours compounds with a hit. Of some 83,000 tested, about 20% had one in any assay.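 A percent growth of 40 corresponds to 60% growth inhibition; 0 means no net growth; -100 means all cells died. Active threshold: below 10.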 A number with no mark means an inactive call. Calls of active or inactive are those of the source.
# Legend:
# Test in all cases: NCI-60 one-dose screen, 48 h (100 = growth as untreated, 0 = no growth, -100 = all killed)
# Conditions in all cases: 10 µM unless noted
# [1] = system: SK-MEL-2 melanoma
# [2] = system: EKVX NSCLC
# [3] = system: SN12C renal
# [4] = system: UO-31 renal
# [5] = system: TK-10 renal
# [6] = system: ACHN renal
# [7] = system: CAKI-1 renal
# [8] = system: A498 renal
# [9] = system: CCRF-CEM leukemia
# [10] = system: MOLT-4 leukemia
# [11] = system: SR leukemia
# [12] = system: RPMI-8226 leukemia
# [13] = system: OVCAR-8 ovarian
# [14] = system: OVCAR-5 ovarian
# [15] = system: OVCAR-4 ovarian
# [16] = system: SK-OV-3 ovarian
# [17] = system: IGROV1 ovarian
# [18] = system: OVCAR-3 ovarian
# [19] = system: HS 578T breast
# [20] = system: NCI/ADR-RES ovarian
SMILES,growth [1],growth [2],growth [3],growth [4],growth [5],growth [6],growth [7],growth [8],growth [9],growth [10],growth [11],growth [12],growth [13],growth [14],growth [15],growth [16],growth [17],growth [18],growth [19],growth [20]
COc1cc(OC)c(/C=C/S(=O)(=O)Cc2cnc(OC)c(N)c2)c(OC)c1,24.2%,37.9%,23.7%,25.5%,27.9%,25.7%,34%,-1.94% (active),15.8%,1.79% (active),-6.9% (active),29.1%,18.9%,55.2%,50.3%,11.9%,29.4%,-13.5% (active),47.5%,7.65% (active)
CCN(CC)CCCNc1cc(OC)cc2nc3cc(Cl)ccc3nc12,3.9% (active),0.555% (active),13.1%,-86.7% (active),-15.5% (active),3.95% (active),-78.7% (active),14.3%,19.9%,-26.2% (active),-34.6% (active),-14.3% (active),-8.47% (active),-39.3% (active),-11% (active),6.29% (active),-29.9% (active),-48.9% (active),23.3%,-50.2% (active)
C[C@]12C[C@@H](c3ccoc3)OC(=O)[C@@H]1CC[C@]1(C)[C@@H]2CC[C@@H](O)[C@]1(C)O,74.7%,57.5%,64.1%,75.5%,65%,76.1%,88.2%,19.8%,69.3%,67.3%,74.5%,101%,104%,137%,128%,105%,102%,112%,81.1%,104%
CSc1nc2sc3c(c2c(=O)n1-c1ccc(C(C)C)cc1)CCC(=O)C3,63.8%,23.1%,6.68% (active),-67.2% (active),7.34% (active),-19.9% (active),-9.77% (active),96.3%,-11.8% (active),-12.6% (active),-11.7% (active),-29.9% (active),4.63% (active),6.13% (active),14.5%,35.6%,-6.1% (active),-27.4% (active),2.67% (active),-11.1% (active)
CN(CC(=O)N(Cc1ccc(C2CCCCC2)cc1)c1ccc(C(=O)NO)cc1)S(=O)(=O)c1c(F)c(F)c(F)c(F)c1F,81.2%,106%,86.1%,69.1%,87.4%,79.6%,87.4%,95.7%,41.9%,39.2%,-4.55% (active),62.8%,49.8%,104%,84.4%,111%,28.6%,81.7%,91.6%,90.2%
CCCCCCCCCCCCCCCC(=O)OCC1OC(n2cnc3c(=S)nc(N)[nH]c32)C(OC(=O)CCCCCCCCCCCCCCC)C1OC(=O)CCCCCCCCCCCCCCC (stereo not given),54.7%,48.6%,84.2%,50%,35.7%,75%,49.4%,116%,15.9%,-24% (active),11.4%,30.1%,55.8%,52.1%,78.3%,20.8%,77.1%,50%,119%,39.4%
CC[C@H](CO)Nc1nc(NCc2ccccc2)n2ncc(C(C)C)c2n1,11.1%,0.263% (active),17.1%,10%,15.6%,4.26% (active),9.58% (active),-21% (active),-0.868% (active),-12.9% (active),-44.9% (active),-40.6% (active),28.6%,22.4%,11.8%,51.5%,14.5%,5.88% (active),7.24% (active),19.5%
O=c1cc(-c2ccccc2)[nH]c2ccccc12,55.8%,50.5%,91.6%,46.6%,11.4%,48.8%,47.4%,47.6%,15.2%,32%,22.8%,22.4%,35%,50.6%,64.5%,37.5%,-7.72% (active),-37.8% (active),25.9%,-2.1% (active)
O=[N+]([O-])c1cccc(-c2nc3sccn3c2-c2ccnc(NCCCNS(=O)(=O)c3cccc(F)c3)n2)c1,-29.2% (active),19.1%,18.7%,-11.6% (active),52.9%,6.36% (active),10%,33.7%,3.04% (active),-34.4% (active),13.2%,-32.5% (active),-5.3% (active),66.2%,-12.2% (active),44.6%,3.18% (active),-2.65% (active),31.2%,-20.8% (active)
Cc1ccc2c(c1)n([O-])c1cc(Cl)ccc1[n+]2=O,92.5%,94.6%,100%,88.9%,130%,114%,111%,87.9%,34.9%,-9.08% (active),5.98% (active),104%,108%,102%,82.6%,122%,101%,92.6%,135%,104%
O=C(O)c1cn(C2CC2)c2cc(N3CCN(Cc4nc5c(cnn5-c5ccc([N+](=O)[O-])cc5)c(=O)[nH]4)CC3)c(F)cc2c1=O,120%,93.4%,95.2%,71.8%,122%,103%,94.8%,101%,99%,99.4%,97.5%,98%,99.9%,103%,91.9%,105%,94.2%,112%,105%,106%
CN1CCOCCOCCOc2ccccc2NC(=O)c2nc(cnc2N)-c2ccc(cc2)S1(=O)=O,49.8%,80.4%,64.7%,42.1%,43.7%,8.87% (active),53.7%,29.3%,2.07% (active),0.82% (active),-16.3% (active),30.3%,64%,148%,46.1%,41%,50.8%,43.7%,66.4%,43.5%
O=C(CN1CCN(c2cc3c(cc2F)c(=O)c(C(=O)O)cn3C2CC2)CC1)Nc1nc(-c2ccc(Cl)cc2)cs1,21.9%,35.4%,15.8%,20.2%,26.7%,25.1%,30.4%,4.43% (active),23.8%,30.5%,29.3%,1.14% (active),13.2%,51.7%,67.7%,21.1%,38.6%,14.2%,32.2%,56.9%
CCN(CC)CC(O)CNc1c2ccc([N+](=O)[O-])cc2nc2cc(OC)c(OC)cc12 (stereo not given),-48.7% (active),-27.4% (active),-34.1% (active),4.89% (active),2.27% (active),11.1%,16.3%,-52.9% (active),9.53% (active),-9.91% (active),-7.08% (active),-13.8% (active),-2.1% (active),10%,-39.3% (active),-42.5% (active),-39.9% (active),-37.7% (active),-18.2% (active),51.7%
CCn1cc2c(cc1=O)-c1nc3ccccc3c3ccnc(c13)C2=O,62.3%,87.8%,16.5%,42.5%,86.1%,10.1%,60%,81.7%,104%,80.6%,15.1%,80.1%,55.2%,105%,80.7%,45.8%,70.2%,73.8%,94.4%,71.8%

# Reference: PubChem BioAssay (NCI)
